From PubChem
Cruzain inh Det: qHTS Assay for Promiscuous and Specific Inhibitors of Cruzain (with detergent) | Cruzipain (Trypanosoma cruzi), P25779 | purified cruzain, Z-FR-AMC fluorescence, 0.01% Triton | Potency, µM, for the others: max response, negative = inhibition, actives largely listed as inhibitors | hit rate 0.43% among 200,000 | AID 1478, 2009;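 further: plate controls were neutral wells for no effect and buffer without enzyme for full effect; nearly all actives have a fitted effect of over 40% in size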
Target sequence (P25779 123-467 limits assumed): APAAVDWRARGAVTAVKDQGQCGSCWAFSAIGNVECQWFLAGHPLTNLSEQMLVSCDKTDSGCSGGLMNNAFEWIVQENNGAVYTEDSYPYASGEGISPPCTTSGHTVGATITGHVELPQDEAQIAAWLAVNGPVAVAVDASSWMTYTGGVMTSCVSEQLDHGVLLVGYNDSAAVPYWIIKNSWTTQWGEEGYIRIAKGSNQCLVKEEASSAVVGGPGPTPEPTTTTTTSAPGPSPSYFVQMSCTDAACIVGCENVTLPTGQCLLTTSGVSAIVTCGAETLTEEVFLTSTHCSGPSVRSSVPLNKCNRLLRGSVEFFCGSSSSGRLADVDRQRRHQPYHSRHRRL
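Steps: dispense cruzain (1.5 nM final) in acetate buffer pH 5.5 with DTT and 0.01% Triton X-100; pin-transfer compounds; incubate 15 min RT; add Z-FR-AMC (2 uM final); read fluorescence every 30 s, using the 60 s intensity change.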
Cruzain inh noDet: qHTS Assay for Promiscuous and Specific Inhibitors of Cruzain (without detergent); Cruzipain (Trypanosoma cruzi), P25779; purified cruzain, Z-FR-AMC fluorescence, no detergent; Potency, µM, without a hit: max response, negative = inhibition, hits mostly inhibitors; hit rate 2.3% among 200,000; AID 1476, 2009;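 further: plate controls were enzyme without inhibitor for no effect and buffer without enzyme for full effect; nearly all actives have a fitted effect of over 40% in size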
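Detergent-free condition (0.00005% Triton X-100) in acetate buffer pH 5.5 with DTT. 1.5 nM enzyme and compound were pre-mixed 15 min, then 2 uM Z-FR-AMC substrate added; reaction progress from fluorescence change between first and third reads (60 s).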
Papain inh: qHTS Assay for Inhibitors of Papain: Counterscreen for Cruzain Assay | Potency, µM, for inactives: max response, negative = inhibition, actives largely listed as inhibitors | purified papain, Z-FR-AMC fluorescence cleavage | shares compounds with Cruzain inh Det | hit rate 41% among 410;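 further: 0% = no-compound wells and -100% = no-enzyme wells; nearly all actives have a fitted effect of over 35% in size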
Target sequence (P00784 whole entry, looked up): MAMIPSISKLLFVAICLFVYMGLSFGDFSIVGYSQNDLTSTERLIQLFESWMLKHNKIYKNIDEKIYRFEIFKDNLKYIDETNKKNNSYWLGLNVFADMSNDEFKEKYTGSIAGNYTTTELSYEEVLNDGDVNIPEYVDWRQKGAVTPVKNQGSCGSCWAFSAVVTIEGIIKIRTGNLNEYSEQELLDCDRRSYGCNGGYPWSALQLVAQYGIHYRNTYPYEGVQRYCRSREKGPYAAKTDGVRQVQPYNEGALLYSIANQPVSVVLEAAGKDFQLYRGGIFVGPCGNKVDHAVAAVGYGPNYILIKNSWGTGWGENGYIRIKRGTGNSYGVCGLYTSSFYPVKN
Numbers without * were called inactive. An excerpt weighted towards active compounds, which were near 2.6% of everything screened. The call rests on the fitted dose curve; in most records, active means well fitted curve in the direction sought with a large enough effect; inconclusive means small, poorly fitted or top-dose-only effect, or another doubt; inactive means no such curve, though single readings can be large; an effect the other way counts as inactive or inconclusive. Potency means the concentration at half of the fitted maximal effect.

Results for Cn1c(N)c(N2CCCCC2)c(=O)n(CC(=O)Nc2ccc(Cl)c(Cl)c2)c1=O ?
Cruzain inh Det: -1%; Cruzain inh noDet: -4%

What do the screens show for `O=C(NCc1ccc2c(c1)OCO2)c1ccc2c(c1)N(Cc1cccc(Cl)c1)C(=O)c1ccccc1S2`?
Cruzain inh Det: 1%; Cruzain inh noDet: 13µM*; Papain inh: 11%

What do the screens show for `CCc1ccc(OCCCn2c(CCNC(=O)C3CCCCC3)nc3ccccc32)cc1`?
Papain inh: 16µM*

Results for CC(=O)N1N=C2C3CCN(CC3)C2C1c1cccc2ccccc12 (stereo unspecified) ?
Cruzain inh Det: 2%; Cruzain inh noDet: -6%

What do the screens show for `O=C(NCc1ccc2c(c1)CCN2C(=O)c1ccncc1)c1ccccc1F`?
Cruzain inh Det: 0%; Cruzain inh noDet: -4%

Results for Cc1ccc(C)c(CN2C(=O)c3ccccc3Sc3ccc(C(=O)NCc4ccc5c(c4)OCO5)cc32)c1 ?
Cruzain inh Det: -1%; Cruzain inh noDet: 20µM*; Papain inh: 8%

What do the screens show for `Oc1cccc(C=NCc2ccccc2)c1O`?
Cruzain inh Det: 0%; Cruzain inh noDet: 0%

Results for Cc1ccc(N2C(=O)NC(C(F)(F)F)(C(F)(F)F)C3=C2CC(C)(C)CC3=O)cc1 ?
Cruzain inh Det: 3%; Cruzain inh noDet: -3%

What do the screens show for `Cn1cc(S(=O)(=O)N2CCCCC2)cc1C(=O)NCc1ccc(Cl)cc1`?
Cruzain inh Det: 10µM*; Cruzain inh noDet: inconclusive; Papain inh: -6%

How did COCCNc1nc2c(S(=O)(=O)c3ccccc3)nnn2c2ccc(Cl)cc12 do in these assays?
Cruzain inh Det: 0%; Cruzain inh noDet: 9%

How did O=C(CCc1ccccc1)NC(=S)Nc1ccc(S(=O)(=O)N2CCOCC2)cc1 do in these assays?
Cruzain inh Det: -10%; Cruzain inh noDet: 9%

Results for O=c1cc(-c2ccccc2Cl)oc2c(NS(=O)(=O)c3cc(Cl)cc(Cl)c3O)ccc(O)c12 ?
Cruzain inh Det: 25µM*; Cruzain inh noDet: 5%; Papain inh: 4.5µM*

Results for Cc1ccccc1NC(=O)CSc1nc2ccc(NC(=O)c3cccs3)cc2s1 ?
Cruzain inh Det: -3%; Cruzain inh noDet: inconclusive

Results for O=c1[nH]c(SCc2nc3c(cnn3-c3ccccc3)c(=O)[nH]2)nc2ccccc12 ?
Cruzain inh Det: 9%; Cruzain inh noDet: 0%

What do the screens show for `CC1Cc2ccccc2N1C(=O)COC(=O)c1ccc(S(=O)(=O)N(C)C)cc1` (stereo unspecified)?
Cruzain inh Det: -4%; Cruzain inh noDet: 4%

How did CCOC(=O)N1CCC(=C2c3ccc(Cl)cc3CCc3cccnc32)CC1 do in these assays?
Cruzain inh Det: -5%; Cruzain inh noDet: inconclusive; Papain inh: -9%

What do the screens show for `COC(=O)c1sccc1S(=O)(=O)N1CCN(c2ccc(Cl)cc2)CC1`?
Cruzain inh Det: -7%; Cruzain inh noDet: 12%

Results for O=C(Nc1ccc(F)c(F)c1)c1cc(S(=O)(=O)N2CCN(c3ccccn3)CC2)ccc1F ?
Cruzain inh Det: -4%; Cruzain inh noDet: 3%

What do the screens show for `CCn1c(N2CCN(C(=O)Nc3ccc(F)cc3)CC2)nc2ccccc21`?
Cruzain inh Det: 0%; Cruzain inh noDet: 5%

What do the screens show for `O=C1NC(=O)N(CCC2=CCCCC2)C(=O)/C1=C/c1ccc(O)cc1`?
Cruzain inh Det: 2%; Cruzain inh noDet: 1%

How did Cc1ccc(NC(=O)Cn2c(=O)n(Cc3nc(-c4ccccc4)no3)c(=O)c3ccccc32)cc1C do in these assays?
Cruzain inh Det: -3%; Cruzain inh noDet: -21%

Results for O=C(NCCCc1nc2ccccc2n1Cc1c(F)cccc1Cl)C1CCCCC1 ?
Cruzain inh Det: -1%; Cruzain inh noDet: -10%

Results for CCN(CC)S(=O)(=O)c1cccc(NC(=O)C2SC(=Nc3ccc(C)cc3C)C(C(=O)NC(C)COC)=C2N)c1 (stereo unspecified) ?
Cruzain inh Det: 1%; Cruzain inh noDet: -11%

Results for COc1ccc(NC(=O)CSc2nc(-c3cccc(C)c3)[nH]c2-c2ccccc2)cc1OC ?
Cruzain inh Det: -4%; Cruzain inh noDet: 5%

How did CC(=O)c1c(C)[nH]c(C(=O)COC(=O)CNS(=O)(=O)c2ccccc2)c1C do in these assays?
Cruzain inh Det: -17%; Cruzain inh noDet: -24%

How did CCN1C(=O)/C(=C\N(C)C)c2ccccc21 do in these assays?
Cruzain inh Det: -6%; Cruzain inh noDet: -6%

What do the screens show for `O=C(c1ccccc1Cl)N(Cc1ccco1)c1ccccn1`?
Cruzain inh Det: -2%; Cruzain inh noDet: -13%

How did COc1cc(/C=N/N=C(/N)c2nonc2N)cc(Br)c1OCc1ccccc1C do in these assays?
Cruzain inh Det: 3%; Cruzain inh noDet: -25%

How did O=C(O)C1C2C=CC(C2)C1C(=O)Nc1cccc(C(=O)N2CCCCC2)c1 (stereo unspecified) do in these assays?
Cruzain inh Det: 2%; Cruzain inh noDet: 6%

How did O=C(Cn1cnc(S(=O)(=O)N2CCCC2)c1)Nc1cccc(F)c1 do in these assays?
Cruzain inh Det: 0%; Cruzain inh noDet: 0%

Results for NC(=O)CSc1nnc([C@@H](N)Cc2c[nH]c3ccccc23)o1 ?
Cruzain inh Det: 8.9µM*; Cruzain inh noDet: 10µM*; Papain inh: 7%

Results for O=C(Nc1ccc2c(c1)OCO2)C1CCN(S(=O)(=O)Cc2ccccc2)CC1 ?
Cruzain inh Det: 2%; Cruzain inh noDet: -9%

Results for O=C1NC(=O)C(=Cc2cn(CCOc3ccc4c(c3)OCO4)c3ccccc23)C(=O)N1 ?
Cruzain inh Det: 0%; Cruzain inh noDet: inconclusive

How did CC(=O)OC1(C(F)(F)F)Oc2ccccc2NC1=O (stereo unspecified) do in these assays?
Cruzain inh Det: 0.89µM*; Cruzain inh noDet: 1.3µM*; Papain inh: 7.9µM*

How did CN(CCNC(=O)c1cc2c(=O)n(C)c3ccccc3c2n1C)Cc1ccccc1 do in these assays?
Cruzain inh Det: 14µM*; Cruzain inh noDet: inconclusive; Papain inh: -18%

How did O=Cc1cn(Cc2ccc([N+](=O)[O-])cc2)c2ccccc12 do in these assays?
Cruzain inh Det: -7%; Cruzain inh noDet: inconclusive

How did Nc1c(C(=O)NCCC2=CCCCC2)sc2ccc(S(=O)(=O)N3CCCCC3)cc12 do in these assays?
Cruzain inh Det: 3.5µM*; Cruzain inh noDet: 13µM*; Papain inh: -10%

What do the screens show for `COc1ccc(NC(C)c2cc(Cl)ccc2O)cc1` (stereo unspecified)?
Cruzain inh Det: -9%; Cruzain inh noDet: 6%

How did COc1cc2cc(CN(Cc3nnnn3Cc3ccco3)C3CCCCC3)c(=O)[nH]c2cc1OC do in these assays?
Cruzain inh Det: 7.1µM*; Cruzain inh noDet: 7.9µM*; Papain inh: 28µM*

What do the screens show for `O=C(Nc1cc(Sc2ccccn2)cc([N+](=O)[O-])c1)c1cccc(Cl)c1`?
Cruzain inh Det: -7%; Cruzain inh noDet: inconclusive

Results for Cc1nn(Cc2c(F)c(F)c(F)c(F)c2F)c(C)c1NC(=O)c1cccc(COc2ccc(Cl)cc2)c1 ?
Cruzain inh Det: 3%; Cruzain inh noDet: -13%

Results for CC(C)CC1N=C2c3ccccc3N=C(SCC(=O)NCCc3ccc(Cl)cc3)N2C1=O (stereo unspecified) ?
Cruzain inh Det: 1%; Cruzain inh noDet: 11%

What do the screens show for `CC(C)OC(=O)c1c(N)n(Cc2ccco2)c2nc3ccccc3nc12`?
Cruzain inh Det: 11µM*; Cruzain inh noDet: 13µM*; Papain inh: -2%

What do the screens show for `CCCCc1ccc(NC(=O)OC)cc1`?
Cruzain inh Det: -2%; Cruzain inh noDet: 4%
